Screening results deposited in PubChem BioAssay by National Center for Advancing Translational Sciences (NCATS).
The list is not random: actives were taken first. Their share in the collection is about 0.47%.
Eya2 inh – inhibitors of human Eya2 phosphatase activity. AID 488837. recombinant Eya2, OMFP fluorescence dephosphorylation (OMFP is methylfluorescein phosphate). actives 0.006% (n = 330,000). Potency, µM (titrated, usually from 76.9 µM), most hits filed as inhibitors. O00167
Target sequence (O00167 whole entry, looked up): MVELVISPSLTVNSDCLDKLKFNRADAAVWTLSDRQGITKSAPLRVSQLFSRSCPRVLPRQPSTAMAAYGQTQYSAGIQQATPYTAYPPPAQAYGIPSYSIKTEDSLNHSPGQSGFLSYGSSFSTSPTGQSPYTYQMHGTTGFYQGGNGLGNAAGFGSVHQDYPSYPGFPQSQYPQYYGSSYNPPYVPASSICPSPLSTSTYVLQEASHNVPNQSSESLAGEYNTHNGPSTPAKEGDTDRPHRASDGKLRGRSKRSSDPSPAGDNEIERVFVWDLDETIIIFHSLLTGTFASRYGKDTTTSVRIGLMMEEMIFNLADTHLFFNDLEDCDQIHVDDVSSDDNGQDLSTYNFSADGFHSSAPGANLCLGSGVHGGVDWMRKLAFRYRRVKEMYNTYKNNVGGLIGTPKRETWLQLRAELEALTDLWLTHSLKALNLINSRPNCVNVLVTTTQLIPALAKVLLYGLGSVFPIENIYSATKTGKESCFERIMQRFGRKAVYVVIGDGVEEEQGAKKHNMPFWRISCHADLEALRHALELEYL
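Eya2 protein (added as 0.2 uM solution) was preincubated with compound for 10 min at ambient temperature in 50 mM HEPES pH 7.5, 50 mM NaCl, 5 uM MgCl2, 0.05% BSA, 1 mM DTT. OMFP (added at 50 uM) then reacted 10 min; fluorescence read at 485/525 nm.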
Mito fusion act – blocks mitochondrial division or promotes mitochondrial fusion; AID 485298; S. cerevisiae fusion-defective mutant growth rescue, CellTiterGlo 48 h; actives 0.23% (n = 320,000); Potency, µM (doses to about 46.1 µM), actives largely listed as activators; also: nearly all actives have a fitted effect of over 45% in size
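S. cerevisiae fusion-defective temperature-sensitive mutants (e.g. fzo1-1, mgm1-5) grown 48 h at 37C in YPEG (ethanol/glycerol non-fermentable) medium with 23 nl compound per well; growth rescue read as CellTiterGlo luminescence.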
A-T KAP1 phos – potential ataxia-telangiectasia treatments restoring KAP-1 phosphorylation; Potency, µM (series often up to 57.5 µM), usual class: activators; F2112 A-T fibroblasts, KAP-1 phosphorylation AlphaLISA; neocarzinostatin DNA damage 30 min before lysis; AID 485349; actives 0.19% (n = 320,000); also: nearly all actives have a fitted effect of over 45% in size
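hTERT-immortalized A-T patient fibroblasts (F2112), 500 cells/well in OPTI-MEM, 1% FBS, got compounds for 60 min, then NCS for 30 min at 37C. Lysates were then assayed for phospho-KAP-1 by AlphaLISA (anti-pKAP1 donor, anti-KAP1 acceptor beads), 6 hr at 25C.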
N370S GC mod – N370S glucocerebrosidase modulation, Gaucher chaperone candidate; Potency, µM (top dose mostly 59.4 µM), usual class: inhibitors; N370S GC spleen homogenate, 4MU-glucoside fluorescence; actives 0.092% (n = 330,000)
Large screens that a line does not name were inactive; ! = a repeat was not active. Calls follow the shape of the dose curve; as a rule, active = well fitted curve in the direction sought with a large enough effect; inconclusive = small, poorly fitted or top-dose-only effect, or another doubt; inactive = no such curve, though single readings can be large; an effect the other way counts as inactive or inconclusive.

Cc1cccc2c1OCC/C2=N\NC(=O)COc1ccccc1Cl	none
CCCCN(C)C(=O)C1CCCN(S(=O)(=O)c2ccc3c(c2)CC(C)N3C(=O)C2CC2)C1 (stereo unspecified)	Mito fusion act 1.1µM
Cc1ccc(N2C(=O)CC(N3CCN(c4ccccn4)CC3)C2=O)cc1 (stereo unspecified)	none
C/C(=N\NC(=O)CCCC(=O)O)c1c(-c2ccccc2)c2cc(Cl)ccc2[nH]c1=O	A-T KAP1 phos 3.5µM
Clc1ccc2c(c1)C(N1CCNCC1)Cc1ccccc1S2 (stereo unspecified)	N370S GC mod inconclusive (no result: A-T KAP1 phos)
CCN(C(=O)COC(=O)c1c(C)nn(-c2ccccc2)c1C)C1CCS(=O)(=O)C1 (stereo unspecified)	none
CC1(C)Cc2cccc(OCC(=O)N3CCN(S(=O)(=O)c4ccc(F)cc4)CC3)c2O1	none
CC(NC(=O)COC(=O)/C=C/c1ccc(Cl)cc1)c1ccccc1 (stereo unspecified)	A-T KAP1 phos 3.2µM
Cc1ccn2c(Nc3ccc4c(c3)OCO4)c(-c3ccc(O)cc3)nc2c1	N370S GC mod 16µM
Cn1c(=O)c2c(O)c(Cc3ccccc3)c(=O)[nH]c2n(C)c1=O	Mito fusion act 20µM
O=C(Nc1ccc(C2CC2(Cl)Cl)cc1)c1ccccc1Br (stereo unspecified)	Mito fusion act 14µM
CCN1CCN(C(CC(C)C)c2nnnn2CS(=O)(=O)c2ccc(C)cc2)CC1 (stereo unspecified)	N370S GC mod 22µM
O=[N+]([O-])c1ccc(-c2nc(NCc3ccccc3)c3ccccc3n2)cc1	none
CN1CCN(CC(=O)N2N=C(c3cccs3)CC2c2ccco2)CC1 (stereo unspecified)	none (no result: A-T KAP1 phos)
c1ccc(N(c2ccccc2)c2nc(N3CCCC3)nc(-n3ccnc3)n2)cc1	none
CC[C@H](NC(=O)c1c(C)c(-c2ccccc2)nc2ccccc12)c1ccccc1	Mito fusion act 21µM!
CCC(C)Sc1cc(-c2nc3ccccn3c2NC2CCCCC2)ccc1OC (stereo unspecified)	A-T KAP1 phos 32µM
O=C(N=C1SC2CS(=O)(=O)CC2N1c1ccc(F)c(Cl)c1)C1CCCO1 (stereo unspecified)	none
CC(C)(C)NC(=O)CN1C(=O)/C(=C/c2ccccc2)SC1=S	none
CNc1nc(-c2c[nH]c3ccccc23)cs1	none
CCC(C)Nc1nc(-c2c[nH]c3ccccc23)cs1 (stereo unspecified)	A-T KAP1 phos 35µM
CCn1c(C)c(C(=O)O)c2cc(OC)c3ccccc3c21	A-T KAP1 phos 10µM
Cn1c(=O)c(Oc2ccc(Cl)cc2)c(O)c2ccccc21	Mito fusion act 10µM
COC(=O)c1cc(NC(=O)c2ccc3c(c2)NC(=O)c2ccccc2S3)cc(C(=O)OC)c1	none
COc1ccc(Nc2nc(-c3ccccc3F)nc3ccccc23)cc1OC	N370S GC mod 2.5µM
O=C1CCCC2=C1C1(CCCC1)N=C(Nc1nc3ccccc3o1)N2	none
O=C(CSCc1ccc(Cl)cc1)Nc1ccc(Br)cc1C(=O)O	none
CN1CCN(C2Cc3ccccc3Sc3ccc(S)cc32)CC1 (stereo unspecified)	N370S GC mod 13µM (no result: Eya2 inh, Mito fusion act, A-T KAP1 phos)
COc1cccc(C(=O)Nc2nnc(S(=O)(=O)Nc3cccc(C)c3)s2)c1	none
CC(C)C1CC(CCN)(c2ccccc2)CCO1 (stereo unspecified)	Eya2 inh inconclusive, A-T KAP1 phos 2.8µM, N370S GC mod inconclusive
Cc1c(CC(=O)NCCCC(=O)O)c(=O)oc2cc3occ(-c4ccccc4)c3cc12	none
COCCN(Cc1cn(C)nc1-c1ccccc1F)C(C)C	Mito fusion act 5.6µM
CCCC(=O)NCCc1c2n(c3ccc(OC)cc13)CCCc1ccccc1-2	Mito fusion act 18µM (no result: A-T KAP1 phos)
CCN(C(=O)c1cc2c(=O)n3cccc(C)c3nc2n1CCCOC)C1CCCCC1	A-T KAP1 phos 35µM, N370S GC mod inconclusive
CN1CCN(Cc2nc3ccccc3c(=O)n2Cc2nc(-c3ccc4ccccc4c3)cs2)CC1	N370S GC mod 11µM
c1ccc(-c2nc(NC3CCCC3)c3ccccc3n2)cc1	N370S GC mod 16µM
Cc1nc2cc(NS(=O)(=O)c3c(C)c(C)cc(C)c3C)ccc2s1	Mito fusion act 35µM
COC(=O)C1=C(C(=O)OC)[C@@H]2Nc3ccccc3[C@@]23C[C@@H](C(=O)OC)N(C(=O)c2ccc(Br)cc2)C3=N1	none
O=C1CC(c2ccc(F)cc2)c2cc3c(cc2N1)CCC3 (stereo unspecified)	Mito fusion act 11µM
COc1ccc(CNC(=O)C2CCCN(S(=O)(=O)N3CC(C)CC(C)C3)C2)c(OC)c1 (stereo unspecified)	Mito fusion act 11µM
COCCNC(=O)CSc1c2c(nc3ccc(Cl)cc13)CCCC2	Mito fusion act 18µM
Fc1ccc(C(c2ccc(F)cc2)N2CCN(C/C=C/c3ccccc3)CC2)cc1	A-T KAP1 phos 40µM
CC(C)C(C)NC(=O)CN1C(=O)NC2(CCc3ccccc3C2)C1=O (stereo unspecified)	Mito fusion act inconclusive
CCCCCCc1cc2cc(S(=O)(=O)c3ccc(Cl)cc3)c(=O)oc2cc1O	A-T KAP1 phos inconclusive
CCCCN(C(=O)c1ccc(COc2ccccc2)o1)c1c(N)n(CC(C)C)c(=O)[nH]c1=O	none (no result: N370S GC mod)
COc1ccc(-c2ccc(-c3noc(C(C)C)n3)c(OC)n2)cc1	A-T KAP1 phos 14µM
CC12CCC(C1)C(C)(C)C2NS(=O)(=O)c1ccc(F)cc1 (stereo unspecified)	none (no result: N370S GC mod)
CCOC(=O)c1c(NC(=O)c2ccccc2Cl)sc2c1CCc1ccccc1-2	Mito fusion act 11µM
O=[N+]([O-])c1cccc(-c2nc(NCc3ccccc3)c3ccccc3n2)c1	Mito fusion act 3.2µM
O=c1c2c3c(sc2nc(NCCO)n1Cc1ccco1)CCCCC3	none
O=c1ccc2ccc(O)c(O)c2o1	Mito fusion act 23µM (no result: A-T KAP1 phos)
CCOc1ccc(N(CC(=O)Nc2ccccc2C)S(=O)(=O)c2c(C)[nH]c(=O)[nH]c2=O)cc1	N370S GC mod inconclusive
COc1ccc(-c2c3c(cc(C)[n+]2[O-])oc2ccc(OC)cc23)cc1	none
CC(C)CCN(C(=O)CNC(=O)c1cccs1)C(C(=O)NC1CCCCC1)c1cccnc1 (stereo unspecified)	A-T KAP1 phos 18µM
Cc1ccc(S(=O)(=O)Nc2cc3c(cc2N2CCOCC2)n(C)c(=O)c(=O)n3C)cc1	none
C=C(C)C(=O)Nc1cccc(C2=NOC3(C2)C[C@@H](C(N)=O)N(C(=O)C(=C)C)C3)c1 (stereo partly specified)	none
Cc1ccc(S(=O)(=O)N2CCC(C(=O)NN3CCCCC3)CC2)cc1	none (no result: N370S GC mod)
